Several values for one entry are separate records, joined by “and”; a condition that tells them apart may be missing. Equal entries are not always repeated. Results filed as inconclusive are left out. Entries that show only a call come without a potency. Some compounds were tested as several samples or in several runs, with calls that do not always agree. Activity calls are given as the source filed them. Unless noted, calls come from the whole dose curve; as a rule, active = well fitted curve in the direction sought with a large enough effect; inconclusive = small, poorly fitted or top-dose-only effect, or another doubt; inactive = no such curve, though single readings can be large; an effect the other way counts as inactive or inconclusive.
How the values were obtained:
[1] = molecular target: Glucocorticoid receptor (Homo sapiens) (UniProt P04150); assay: GR-GFP Redistribution (AID 450;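 active = compounds whose dose series gives a full or clear partial fitted curve of increased nuclear translocation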; note: potency is the fitted concentration of half-maximal effect); settings: U2OS GR-GFP nuclear translocation, laser cytometry, 2 h
[2] = molecular target: Glucocorticoid receptor (Homo sapiens) (UniProt P04150); assay: GR-EFC Redistribution (AID 451; calls by dose curve; note: potency is the fitted concentration of half-maximal effect); settings: CHO-K1 GR-EFC translocation, beta-gal luminescence, 2 h
In short: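 Translocation of GR-ED fusion to nuclear EA restores b-gal, read by luminescence after 1 h room-temperature detection. Engineered CHO-K1 biosensor cells, 1,000/well, exposed 2 h at 37 C to titrations up to 46 uM final.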

[3] = molecular target: Mitogen-activated protein kinase 10 (Mus musculus) (UniProt Q61831); assay: JNK3 AlphaScreen Assay (AID 530; active = well fitted curve in either direction with a large enough effect, not every such curve was filed as active;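 note: kinase came from lysate of stimulated human HepG2 cells; signal reports phosphorylation of biotinylated GST-cJun 1-79 at Ser73 with 10 µM ATP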); settings: JNK3 lysate, c-Jun phosphorylation; series mostly up to 57.1 µM
In short: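 Room-temperature AlphaScreen kinase assay; pre-activated HepG2 lysate as JNK3 source, biotin-GST-cJun(1-79) substrate, 10 uM ATP, compound 15 min preincubation.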

[4] = molecular target: 3',5'-cyclic-AMP phosphodiesterase 4B (Homo sapiens) (UniProt Q07343); assay: qHTS Assay for Inhibitors of PDE-IV (AID 607; active = well fitted activation curve with a large enough effect in the main read-out, with a control signal flat, not every such curve was filed as active); settings: HEK293 ACTOne CNG channel cells, membrane potential fluorescence; series mostly up to 22.9 µM
In short: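 ACTOne HEK293 cells carry a modified cAMP-gated CNG channel and express endogenous PDE4; plated 1000 cells/well, compounds up to 22.9 uM final. Membrane-potential dye fluorescence (ex 535/em 590) was read; parental cells received 10 uM forskolin + 100 uM RO 20-1724.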

[5] = Cell Viability - N2a (AID 540); settings: N2a mouse neuroblastoma cell viability; activity change, negative = cytotoxicity: at 92.2 µM (top of the series);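 note: cells exposed to compound for 40 h at 37 °C; nearly all actives have a fitted effect of over 45% in size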
In short: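 First, 1500 N2a cells per well incubate 5 hr at 37 °C; next, compounds are added and incubated 40 hr at 37 °C; finally CellTiter-Glo is added and luminescence read after 20 min, with AC50 derived by Hill modeling.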

[6] = Cell Viability - NIH 3T3 (AID 541); settings: NIH 3T3 cell viability, qHTS; activity change, negative = cytotoxicity: at 92.2 µM (top of the series);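 note: cells exposed to compound for 40 hours; nearly all actives have a fitted effect of over 25% in size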
In short: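 AC50 values reflect concentration-dependent loss of intracellular ATP in NIH 3T3 cells after 40 hr treatment in complete culture medium, quantified by luciferase-based luminescence.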

[7] = Cell Viability - HUV-EC-C (AID 542); settings: HUV-EC-C endothelial cell viability, qHTS; series mostly up to 92.2 µM;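 note: cells exposed to compound for 40 hours; nearly all actives have a fitted effect of over 35% in size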
In short: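 Decrease in cellular ATP, quantified by luciferase luminescence, reflects toxicity in normal human vascular endothelial HUV-EC-C cells given compound for 40 hr in complete culture medium. Values are AC50s from concentration-response curves.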

[8] = Cell Viability - H-4-II-E (AID 543); settings: H-4-II-E rat hepatoma viability; series mostly up to 92.2 µM;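 note: cells exposed to compound for 40 hours; nearly all actives have a fitted effect of over 35% in size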
In short: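 Here, cytotoxicity is measured in the rat hepatoma line H-4-II-E as loss of intracellular ATP after 40 hr compound treatment, detected by luciferase luminescence.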

[9] = Cell Viability - Renal Proximal Tubule (AID 545); settings: renal proximal tubule cells viability, primary cells of rat origin; series mostly up to 91.7 µM;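 note: cells exposed to compound for 40 hours; nearly all actives have a fitted effect of over 40% in size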
In short: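 Primary rat renal proximal tubule cells (1000/well) were treated with compounds for 40 hr at 37 °C in complete medium. Intracellular ATP was measured by CellTiter-Glo luminescence, and AC50 values came from Hill-equation fits of concentration-response data.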

[10] = Cell Viability - Mesenchymal (AID 546); settings: mesenchymal cells viability, qHTS; series mostly up to 91.7 µM;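 note: cells exposed to compound for 40 hours before reading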
In short: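 AC50 values reflect the drop in intracellular ATP in a human kidney mesenchymal line derived from normal glomeruli. Treatment lasts 40 hr at 37 °C in complete medium, and the signal comes from CellTiter-Glo luminescence.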

[11] = Cellular Toxicity (caspase-3) HepG2 (AID 654); settings: HepG2 caspase-3 activation, luminescence, 0% = DMSO only, 100% = tamoxifen; series mostly up to 92.2 µM;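 note: cells exposed to compound for 16 hours before reading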
In short: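 qHTS, HepG2, 1500 cells/well, complete medium; cpd 16 h 37 °C; Caspase-Glo 3/7, 20 min RT; lum. Norm: DMSO vs 100 uM tamoxifen; AC50 Hill fit.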

[12] = Cellular Toxicity (caspase-3) HUV-EC-C (AID 656); settings: HUV-EC-C cells, caspase-3 activation (apoptosis), vehicle = 0, 100 µM tamoxifen = 100%; series mostly up to 92.2 µM
In short: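 HUV-EC-C endothelial cells, 1000/well, were pre-incubated 5 hr at 37°C, then exposed to compounds for 16 hr at 37°C. Caspase-Glo 3/7 luminescence was read after 20 min at room temperature. AC50 came from Hill fits, normalized to DMSO and 100 uM tamoxifen.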

[13] = Cellular Toxicity (caspase-3) SHSY5Y (AID 657); settings: SH-SY5Y caspase-3 activation, DMSO zero, 10 µM staurosporine = 100%; series mostly up to 91.7 µM
In short: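 SH-SY5Y human neuroblastoma cells (1500/well) were treated with compounds for 16 h at 37 °C, then Caspase-Glo 3/7 luminescence was read after 1 h at room temperature. Data normalized to DMSO and 10 uM staurosporine; AC50 from Hill fits.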

[14] = Cellular Toxicity (caspase-3) BJ (AID 658); settings: BJ fibroblasts, luminescence, normalized: DMSO 0%, staurosporine 100%; series mostly up to 91.7 µM
In short: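 Readout: Caspase-Glo 3/7 luminescence increase in BJ cells after 16 hr treatment at 37 °C. Staurosporine and tamoxifen served as positive controls; AC50 values came from Hill modelling of data normalized to DMSO and 10 uM staurosporine.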

[15] = Cellular Toxicity (caspase-3) MRC-5 (AID 659); settings: MRC-5 cells, luminescence, normalized: DMSO 0%, 10 µM staurosporine 100%; series mostly up to 91.7 µM
In short: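 Concentration-dependent caspase 3/7 activation is measured in human normal lung fibroblasts (MRC-5) following 16-hour treatment. AC50 values come from standard Hill-equation modeling of luminescence normalized to DMSO and 10 uM staurosporine.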

[16] = Cellular Toxicity (caspase-3) Mesangial (AID 660); settings: mesangial cells, normalized: DMSO 0%, 100 µM tamoxifen 100%; series mostly up to 91.7 µM;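 note: combined caspase 3 and 7 activity read by Caspase-Glo luminescence; cells exposed to compound for 16 h before the caspase read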
In short: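 Concentration-response qHTS: compound-induced rise in caspase 3/7 luminescence in human mesangial cells after 16 h, normalized to DMSO and 100 uM tamoxifen controls.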

[17] = Cellular Toxicity (caspase-3) SK-N-SH (AID 661); settings: SK-N-SH caspase-3 activation, qHTS; series mostly up to 91.7 µM
In short: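 Caspase 3/7 activation is measured as a luminescence increase from aminoluciferin released by substrate cleavage in SK-N-SH cells after 16 hr compound treatment; values are AC50 from concentration-response curves.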

[18] = Cellular Toxicity (caspase-3) H-4-II-E (AID 663); settings: H-4-II-E rat hepatoma, scaled: DMSO 0%, 100 µM tamoxifen 100%; series mostly up to 92.2 µM;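 note: cells exposed to compound for 16 hr before readout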
In short: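 Apoptosis induction is scored as increased luminescence from caspase 3/7 substrate cleavage in rat hepatoma H-4-II-E cells exposed to compound for 16 hr. Activity is scaled between DMSO and 100 uM tamoxifen.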

[19] = Cellular Toxicity (caspase-3) Hek293 (AID 664); settings: HEK293 caspase-3 activation; caspase-3 activation: at 92.2 µM (top of the series), DMSO = 0%, 100 µM tamoxifen = 100%;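 note: cells exposed to compound for 16 h at 37 °C before readout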
In short: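 Activation of caspase-3/7 is measured as increased luminescence from cleaved peptide-aminoluciferin substrate in HEK293 cells treated 16 hours at 37 °C. AC50 values come from Hill-equation fits of concentration-response data.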

[20] = Cellular Toxicity (caspase-3) NIH 3T3 (AID 666); settings: NIH 3T3 caspase-3 activation, apoptosis/toxicity, 0% DMSO, 100% is 100 µM tamoxifen; series mostly up to 92.2 µM;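 note: caspase signal read after 16 h compound exposure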
In short: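 Concentration-response qHTS in NIH 3T3 mouse fibroblasts scores caspase-3/7 activation as rising luminescence after 16 hr compound exposure. Signals are scaled between DMSO-only and 100 uM tamoxifen.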

Chain of 3',5'-cyclic-AMP phosphodiesterase 4B (Homo sapiens) (Q07343 whole entry, looked up): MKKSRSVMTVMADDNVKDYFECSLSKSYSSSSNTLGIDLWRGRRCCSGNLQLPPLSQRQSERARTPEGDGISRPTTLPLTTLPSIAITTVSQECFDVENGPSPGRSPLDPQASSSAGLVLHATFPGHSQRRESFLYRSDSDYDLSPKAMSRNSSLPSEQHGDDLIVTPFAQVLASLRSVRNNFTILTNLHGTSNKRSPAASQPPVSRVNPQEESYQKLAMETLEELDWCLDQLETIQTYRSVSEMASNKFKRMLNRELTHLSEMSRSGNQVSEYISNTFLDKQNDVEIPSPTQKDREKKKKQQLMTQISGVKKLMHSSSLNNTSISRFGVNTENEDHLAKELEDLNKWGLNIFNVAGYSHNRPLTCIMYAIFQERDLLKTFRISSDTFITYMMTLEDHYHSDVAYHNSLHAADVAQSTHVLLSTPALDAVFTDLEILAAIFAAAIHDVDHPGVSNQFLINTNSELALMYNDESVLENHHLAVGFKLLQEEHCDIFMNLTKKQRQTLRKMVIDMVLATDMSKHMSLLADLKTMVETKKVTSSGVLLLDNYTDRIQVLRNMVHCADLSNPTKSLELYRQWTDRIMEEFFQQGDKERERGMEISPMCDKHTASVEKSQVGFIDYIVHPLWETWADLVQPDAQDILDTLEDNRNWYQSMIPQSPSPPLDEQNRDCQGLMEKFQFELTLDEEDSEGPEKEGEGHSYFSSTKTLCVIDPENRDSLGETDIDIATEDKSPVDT
Chain of Glucocorticoid receptor (Homo sapiens) (P04150 whole entry, looked up, the tested form may be a part): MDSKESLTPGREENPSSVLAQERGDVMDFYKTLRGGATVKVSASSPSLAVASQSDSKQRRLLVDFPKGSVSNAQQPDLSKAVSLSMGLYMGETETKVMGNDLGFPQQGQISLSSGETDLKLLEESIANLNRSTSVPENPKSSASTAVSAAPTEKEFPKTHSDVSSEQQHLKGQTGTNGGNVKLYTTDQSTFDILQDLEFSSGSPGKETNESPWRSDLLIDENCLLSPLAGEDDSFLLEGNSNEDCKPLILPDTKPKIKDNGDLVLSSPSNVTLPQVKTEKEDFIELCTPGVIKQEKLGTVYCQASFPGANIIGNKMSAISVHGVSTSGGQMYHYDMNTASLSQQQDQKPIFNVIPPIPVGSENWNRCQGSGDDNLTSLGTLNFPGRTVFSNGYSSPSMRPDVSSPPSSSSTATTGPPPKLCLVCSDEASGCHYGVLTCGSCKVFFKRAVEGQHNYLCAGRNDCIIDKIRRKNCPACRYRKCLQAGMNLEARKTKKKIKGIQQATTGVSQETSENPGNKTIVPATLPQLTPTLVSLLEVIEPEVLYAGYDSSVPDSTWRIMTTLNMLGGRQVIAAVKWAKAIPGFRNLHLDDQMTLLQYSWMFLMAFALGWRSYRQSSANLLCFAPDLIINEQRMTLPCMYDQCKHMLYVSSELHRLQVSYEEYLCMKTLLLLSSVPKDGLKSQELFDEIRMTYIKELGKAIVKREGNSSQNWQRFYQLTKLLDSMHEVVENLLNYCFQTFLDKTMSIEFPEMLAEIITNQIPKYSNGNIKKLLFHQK

CCOC(=O)C(C)(C)Oc1ccc(Cl)cc1
Potency [1]: > 46 µM (inactive) | Potency [2]: > 46 µM (inactive) | outcome [3]: inactive | Potency [4]: inactive

CN(C)CCCN1c2ccccc2CCc2ccc(Cl)cc21
Potency [1]: > 46 µM (inactive) and > 20.6 µM (inactive) | Potency [2]: > 46 µM (inactive) and > 20.6 µM (inactive) | outcome [3]: inactive | Potency [4]: inactive

Cc1cc(C(C)(C)C)c(O)c(C)c1CC1=NCCN1
Potency [1]: > 46 µM (inactive) and > 20.6 µM (inactive) | Potency [2]: > 46 µM (inactive) and > 20.6 µM (inactive) | outcome [3]: inactive | Potency [4]: inactive

O=C(C1CCCCC1)N1CC(=O)N2CCc3ccccc3C2C1 (stereo unspecified)
Potency [1]: > 20.6 µM (inactive)

CN1CCC(=C2c3ccccc3C=Cc3ccccc32)CC1
Potency [1]: > 46 µM (inactive) and > 20.6 µM (inactive) | Potency [2]: > 46 µM (inactive) and > 20.6 µM (inactive) | outcome [3]: inactive

COc1ccc2[nH]cc(CCNC(C)=O)c2c1
Potency [1]: > 46 µM (inactive) and > 20.6 µM (inactive) | Potency [2]: > 46 µM (inactive) and > 20.6 µM (inactive) | outcome [3]: inactive | activity change, negative = cytotoxicity [5]: -15.6% (inactive) and 3.75% (inactive) | Potency [6]: inactive | outcome [7]: inactive | Potency [8]: inactive | Potency [9]: inactive | outcome [10]: inactive | Potency [4]: inactive | outcome [11]: inactive | outcome [12]: inactive | outcome [13]: inactive | outcome [14]: inactive | outcome [15]: inactive | outcome [16]: inactive | Potency [17]: inactive | outcome [18]: inactive | Potency [19]: inactive | outcome [20]: inactive

O=C(c1ccc(F)cc1)C1CCN(CCn2c(=O)[nH]c3ccccc3c2=O)CC1
Potency [1]: > 46 µM (inactive) and > 20.6 µM (inactive) | Potency [2]: > 46 µM (inactive) and > 20.6 µM (inactive) | outcome [3]: inactive | Potency [4]: inactive

CN1CCN(C2=Nc3cc(Cl)ccc3Nc3ccccc32)CC1
Potency [1]: > 46 µM (inactive) and > 20.6 µM (inactive) and 2.68 µM (active) | Potency [2]: > 46 µM (inactive) and > 20.6 µM (inactive) | outcome [3]: inactive | Potency [4]: inactive

COc1ccc(C2CNC(=O)C2)cc1OC1CCCC1 (stereo unspecified)
Potency [1]: > 20.6 µM (inactive)

COc1ccccc1N1CCN(CC(O)COc2cccc3ccccc23)CC1 (stereo unspecified)
Potency [1]: > 20.6 µM (inactive)

OCCN1CCN(CCCN2c3ccccc3Sc3ccc(C(F)(F)F)cc32)CC1
Potency [1]: > 46 µM (inactive) and > 20.6 µM (inactive) | Potency [2]: > 46 µM (inactive) and > 20.6 µM (inactive) | outcome [3]: inactive | Potency [4]: inactive

NCCS(=O)(=O)O
Potency [1]: > 46 µM (inactive) | Potency [2]: > 46 µM (inactive) | outcome [3]: inactive | activity change, negative = cytotoxicity [5]: -1.66% (inactive) | Potency [6]: inactive | outcome [7]: inactive | Potency [8]: inactive | Potency [9]: inactive | outcome [10]: inactive | Potency [4]: inactive | outcome [11]: inactive | outcome [12]: inactive | outcome [13]: inactive | outcome [14]: inactive | outcome [15]: inactive | outcome [16]: inactive | Potency [17]: inactive | outcome [18]: inactive | Potency [19]: inactive | outcome [20]: inactive

O=C1c2c(O)ccc(O)c2C(=O)c2c(NCCNCCO)ccc(NCCNCCO)c21
Potency [1]: > 46 µM (inactive) and > 20.6 µM (inactive) | Potency [2]: > 46 µM (inactive) and > 20.6 µM (inactive) | outcome [3]: inactive | Potency [4]: inactive

Cn1cnc2c1c(=O)[nH]c(=O)n2C
Potency [1]: > 46 µM (inactive) and > 20.6 µM (inactive) | Potency [2]: > 46 µM (inactive) and > 20.6 µM (inactive) | outcome [3]: inactive | Potency [4]: inactive

N[C@@H](Cc1c[nH]c2ccc(O)cc12)C(=O)O
Potency [1]: > 46 µM (inactive) | Potency [2]: > 46 µM (inactive) | outcome [3]: inactive | activity change, negative = cytotoxicity [5]: -0.161% (inactive) | Potency [6]: inactive | outcome [7]: inactive | Potency [8]: inactive | Potency [9]: inactive | outcome [10]: inactive | Potency [4]: inactive | outcome [11]: inactive | outcome [12]: inactive | outcome [13]: inactive | outcome [14]: inactive | outcome [15]: inactive | outcome [16]: inactive | Potency [17]: inactive | outcome [18]: inactive | Potency [19]: inactive | outcome [20]: inactive

CN1C(C(=O)Nc2ccccn2)=C(O)c2ccccc2S1(=O)=O
Potency [1]: > 46 µM (inactive) and > 20.6 µM (inactive) | Potency [2]: > 46 µM (inactive) and > 20.6 µM (inactive) | outcome [3]: inactive | Potency [4]: inactive

CC(C)Cc1ccc(C(C)C(=O)O)cc1 (stereo unspecified)
Potency [1]: > 20.6 µM (inactive)

Cn1ccc2cc3c(cc21)CCN3C(=O)Nc1cccnc1
Potency [1]: > 46 µM (inactive) | Potency [2]: > 46 µM (inactive) | outcome [3]: inactive | Potency [4]: inactive

COc1ccc2c(c1)c(CC(=O)O)c(C)n2C(=O)c1ccc(Cl)cc1
Potency [1]: > 46 µM (inactive) and > 20.6 µM (inactive) | Potency [2]: > 46 µM (inactive) and > 20.6 µM (inactive) | outcome [3]: inactive | activity change, negative = cytotoxicity [5]: 0.758% (inactive) | Potency [6]: inactive | outcome [7]: inactive | Potency [8]: inactive | Potency [9]: inactive | outcome [10]: inactive | Potency [4]: inactive | outcome [11]: inactive | outcome [12]: inactive | outcome [13]: inactive | outcome [14]: inactive | outcome [15]: inactive | outcome [16]: inactive | Potency [17]: inactive | outcome [18]: inactive | Potency [19]: inactive | outcome [20]: inactive

O=C1N(c2ccccc2)c2ccccc2C1(Cc1ccncc1)Cc1ccncc1
Potency [1]: > 46 µM (inactive) | Potency [2]: > 46 µM (inactive) | outcome [3]: inactive | Potency [4]: inactive

— PubChem BioAssay (NCATS)
